# Source: PubChem BioAssay (Tox21)
# Records with an inconclusive call do not appear. Entries that show only a call come without a potency. Calls of active or inactive are those of the source. Unless noted, calls follow the shape of the dose curve; as a rule, active = well fitted cell-killing curve with a large enough effect in the repeat runs; inconclusive = weak or mixed curves, or effect the other way; inactive = flat fitted curve, though single readings scatter.
# Test system: not listed separately
# Test: qHTS assay to identify small molecule agonists of the TGF-beta/Smad signaling pathway - cell viability counter screen (AID 1346829); also: top concentration of the series differs between compounds; nearly all actives have a fitted effect of over 45% in size
# Details: SBE-bla HEK293T viability, CellTiter-Glo luminescence, 5 h; series mostly up to 76.8 µM
# Summary of the method: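 Same-well cytotoxicity: CellTiter-Glo added after the 2 hr room-temperature beta-lactamase substrate step, luminescence measured 30 min later; cells had 5 hr of compound at 37 C.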
row,Compound,Potency
1,CCCCCCCCOC(=O)c1ccc(C(=O)OCCCCCCCC)c(C(=O)OCCCCCCCC)c1,inactive
2,CC(C)O.CC(C)O.OCCN(CCO)CCO.OCCN(CCO)CCO.[Ti],inactive
3,C[N+](C)(C)CCCl,inactive
4,C=CCN1CC[C@]23c4c5ccc(O)c4O[C@H]2C(=O)CC[C@@]3(O)[C@H]1C5,inactive
5,CCOC(=O)C(Cl)C(C)=O (stereo not drawn),inactive
6,CC(Cl)Cl,inactive
7,C=COC(C)=O,inactive
8,COC(=O)c1cncn1C(C)c1ccccc1 (stereo not drawn),inactive
9,Clc1cc(Cl)c(Cl)c(Cl)c1,inactive
10,C[C@@H]1CC[C@H]2[C@@H](C)C(=O)O[C@@H]3O[C@@]4(C)CC[C@@H]1[C@]32OO4,inactive
11,CCBr,inactive
12,CCOP(O)OCC,inactive
13,CC(C)(OO)c1ccccc1,inactive
14,CC1C(=O)C[C@]2(C(C)C)C[C@H]12 (stereo partly drawn),inactive
15,CC/C(=N\OC/C=C/Cl)C1=C(O)CC(C2CCOCC2)CC1=O (stereo not drawn),inactive
16,CC(C)(CCl)C(=O)Cl,inactive
17,C=CC(=O)OCC(C)O (stereo not drawn),inactive
18,CCOS(C)(=O)=O,inactive

row,Compound,Potency
1,C[C@H]1CNCCc2ccc(Cl)cc21,inactive
2,CCC(Br)(CC)C(=O)NC(N)=O,inactive
3,COC(C)(C)CCC[C@H](C)C/C=C/C(C)=C/C(=O)OC(C)C,inactive
4,Clc1cc(C(Cl)(Cl)Cl)cnc1Cl,inactive
5,CCCCNP(N)(N)=S,inactive
6,CC(=O)[C@H]1CC[C@H]2[C@@H]3CC[C@H]4C[C@](C)(O)CC[C@]4(C)[C@H]3CC[C@]12C,inactive
7,O=C(O)C(F)(F)C(F)(F)C(F)(F)C(F)(F)C(F)(F)C(F)(F)C(F)(F)C(F)(F)C(F)(F)F,inactive
8,C#CCOC(C(=O)OCCN(C)C)(c1ccccc1)c1ccccc1,inactive
9,O=S(=O)(Cl)c1ccccc1,inactive
10,Cc1cc(=O)[nH]o1,inactive
11,O=C(O)COc1ccc(Cl)cc1,inactive
12,CNC(C)Cc1ccccc1OC (stereo not drawn),inactive
13,c1ccc(CN2CCNCC2)cc1,inactive
14,CCN(C)N=O,inactive
15,ClCc1ccccc1,inactive
16,O=S1OC[C@@H]2[C@H](CO1)[C@]1(Cl)C(Cl)=C(Cl)[C@@]2(Cl)C1(Cl)Cl (stereo partly drawn),inactive
17,CCCCCC[N+](=O)[O-],inactive

# Test system: not listed separately
# Test: qHTS assay to identify small molecule agonists of the TGF-beta/Smad signaling pathway (AID 1346859; active = well fitted activation curve with a large enough effect in the signal ratio in the repeat runs, not every such curve was filed as active; the % refers to the signal ratio)
# Details: SBE-bla HEK293T, TGF-beta/Smad beta-lactamase reporter, 5 h; series mostly up to 76.8 µM
# Summary of the method: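 HEK 293T cells stably carrying a beta-lactamase reporter driven by the Smad binding element were seeded overnight, exposed to DMSO-dissolved compounds for 5 hr at 37 C, 5% CO2, then loaded with FRET substrate for 2 hr at room temperature.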
row,Compound,outcome
1,CCCCCCCCOC(=O)c1ccc(C(=O)OCCCCCCCC)c(C(=O)OCCCCCCCC)c1,inactive
2,CC(C)O.CC(C)O.OCCN(CCO)CCO.OCCN(CCO)CCO.[Ti],inactive
3,C[N+](C)(C)CCCl,inactive
4,C=CCN1CC[C@]23c4c5ccc(O)c4O[C@H]2C(=O)CC[C@@]3(O)[C@H]1C5,inactive
5,CCOC(=O)C(Cl)C(C)=O (stereo not drawn),inactive
6,CC(Cl)Cl,inactive
7,C=COC(C)=O,inactive
8,COC(=O)c1cncn1C(C)c1ccccc1 (stereo not drawn),inactive
9,Clc1cc(Cl)c(Cl)c(Cl)c1,inactive
10,C[C@@H]1CC[C@H]2[C@@H](C)C(=O)O[C@@H]3O[C@@]4(C)CC[C@@H]1[C@]32OO4,inactive
11,CCBr,inactive
12,CCOP(O)OCC,inactive
13,CC(C)(OO)c1ccccc1,inactive
14,CC1C(=O)C[C@]2(C(C)C)C[C@H]12 (stereo partly drawn),inactive
15,CC/C(=N\OC/C=C/Cl)C1=C(O)CC(C2CCOCC2)CC1=O (stereo not drawn),inactive
16,CC(C)(CCl)C(=O)Cl,inactive
17,C=CC(=O)OCC(C)O (stereo not drawn),inactive

row,Compound,outcome
1,CCOS(C)(=O)=O,inactive
2,C[C@H]1CNCCc2ccc(Cl)cc21,inactive
3,CCC(Br)(CC)C(=O)NC(N)=O,inactive
4,COC(C)(C)CCC[C@H](C)C/C=C/C(C)=C/C(=O)OC(C)C,inactive
5,CCCCNP(N)(N)=S,inactive
6,CC(=O)[C@H]1CC[C@H]2[C@@H]3CC[C@H]4C[C@](C)(O)CC[C@]4(C)[C@H]3CC[C@]12C,inactive
7,O=C(O)C(F)(F)C(F)(F)C(F)(F)C(F)(F)C(F)(F)C(F)(F)C(F)(F)C(F)(F)C(F)(F)F,inactive
8,C#CCOC(C(=O)OCCN(C)C)(c1ccccc1)c1ccccc1,inactive
9,O=S(=O)(Cl)c1ccccc1,inactive
10,Cc1cc(=O)[nH]o1,inactive
11,CNC(C)Cc1ccccc1OC (stereo not drawn),inactive
12,c1ccc(CN2CCNCC2)cc1,inactive
13,CCN(C)N=O,inactive
14,ClCc1ccccc1,inactive
15,O=S1OC[C@@H]2[C@H](CO1)[C@]1(Cl)C(Cl)=C(Cl)[C@@]2(Cl)C1(Cl)Cl (stereo partly drawn),inactive
16,CCCCCC[N+](=O)[O-],inactive

# Biological target: Thyrotropin-releasing hormone receptor (Homo sapiens) (UniProt P34981)
# Sequence (P34981 whole entry, looked up): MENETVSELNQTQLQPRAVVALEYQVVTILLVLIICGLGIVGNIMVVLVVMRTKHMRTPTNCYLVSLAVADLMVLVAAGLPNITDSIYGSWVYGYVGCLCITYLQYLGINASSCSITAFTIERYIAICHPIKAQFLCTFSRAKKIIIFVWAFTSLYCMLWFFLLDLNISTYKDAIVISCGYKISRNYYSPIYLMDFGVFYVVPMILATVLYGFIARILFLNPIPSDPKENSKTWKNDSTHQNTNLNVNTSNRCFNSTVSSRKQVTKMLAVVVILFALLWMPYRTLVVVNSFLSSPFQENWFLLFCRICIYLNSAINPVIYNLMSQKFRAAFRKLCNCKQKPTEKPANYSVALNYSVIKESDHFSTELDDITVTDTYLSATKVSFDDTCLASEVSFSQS
# Test: qHTS assay to identify small molecule antagonists of the thyrotropin-releasing hormone receptor (TRHR) signaling pathway (AID 1346877; active = well fitted inhibition curve with a large enough effect in the repeat runs, not every such curve was filed as active)
# Details: TRHR-HEK293, TRH-induced calcium fluorescence, antagonist mode; series mostly up to 51.3 µM
# Summary of the method: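 TRHR-expressing HEK293 cells were seeded, cultured 18 h at 37 °C, then loaded with calcium dye for 2 h. Compounds were pre-incubated 5 min at room temperature before 1 nM TRH (final) was added, and kinetic fluorescence was recorded for 3 min.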
row,Compound,Potency
1,CCCCCCCCOC(=O)c1ccc(C(=O)OCCCCCCCC)c(C(=O)OCCCCCCCC)c1,inactive
2,C[N+](C)(C)CCCl,inactive
3,CCOC(=O)C(Cl)C(C)=O (stereo not drawn),inactive
4,CC(Cl)Cl,inactive
5,C[C@@H]1CC[C@H]2[C@@H](C)C(=O)O[C@@H]3O[C@@]4(C)CC[C@@H]1[C@]32OO4,inactive
6,CCBr,inactive
7,CCOP(O)OCC,inactive
8,CC(C)(OO)c1ccccc1,inactive
9,CC(C)(CCl)C(=O)Cl,inactive
10,C=CC(=O)OCC(C)O (stereo not drawn),inactive
11,C[C@H]1CNCCc2ccc(Cl)cc21,inactive
12,CCC(Br)(CC)C(=O)NC(N)=O,inactive
13,COC(C)(C)CCC[C@H](C)C/C=C/C(C)=C/C(=O)OC(C)C,inactive
14,Clc1cc(C(Cl)(Cl)Cl)cnc1Cl,inactive
15,CCCCNP(N)(N)=S,inactive
16,CC(=O)[C@H]1CC[C@H]2[C@@H]3CC[C@H]4C[C@](C)(O)CC[C@]4(C)[C@H]3CC[C@]12C,inactive
17,Cc1cc(=O)[nH]o1,inactive
18,O=C(O)COc1ccc(Cl)cc1,inactive
19,CNC(C)Cc1ccccc1OC (stereo not drawn),inactive
20,CCCCCC[N+](=O)[O-],inactive
